Experiment [1] concerns NIH3T3. Put plainly: Cytotoxic Profiling of Annotated Libraries Using Quantitative High-Throughput Screening (AID 1296008). Also: nearly all actives have a fitted effect of over 60% in size. To be noted: Five cell lines viability, CellTiter-Glo ATP luminescence, 48-72 h; max response: active compounds read low. In a few lines:
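Compounds were pin-transferred onto cells and incubated 48 or 72 hr at 37 degree Celsius, 95% humidity. CellTiter-Glo was added, plates sat 10 min at room temperature, then ATP-coupled luminescence was imaged as the viability read-out.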
Background: In ATP-based viability assays light output follows the ATP content of the culture.

The subject of experiment [2] is MCC-13. Put plainly: qHTS assay to identify novel small-molecules to repurpose for Merkel cell carcinoma treatment (AID 1296009). Also: nearly all actives have a fitted effect of over 60% in size. The conditions noted are these: MCC and control cell lines, CellTiter-Glo viability, 72 h; series mostly up to 46 µM. Summed up:
(§1)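 Viability readout: ATP luminescence (CellTiter-Glo) after 72 hr drug exposure at 37 degree celsius. Dose-response format was 8 points for NPC and 11 points for MIPE; data normalized to in-plate controls.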
On the technique in general: Quantitative high-throughput screening tests each substance at several concentrations.

Experiment [3] relates to MKL-1. The experiment is described as above. The conditions noted are these: MCC and control cell lines, CellTiter-Glo viability, 72 h; series mostly up to 46 µM. Summed up: as §1
Experiment [4] has as its system MKL-2. The experiment is described as above. To be noted: MCC and control cell lines, CellTiter-Glo viability, 72 h; series mostly up to 46 µM. In a few lines: as §1
Experiment [5] relates to WaGa. Described as above. The conditions noted are these: MCC and control cell lines, CellTiter-Glo viability, 72 h; series mostly up to 46 µM. In a few lines:
as §1

For experiment [6], the system named is UISO. Described as above. To be noted: MCC and control cell lines, CellTiter-Glo viability, 72 h; series mostly up to 46 µM. In a few lines:
as §1

In experiment [7] the test system is MCC-26. The description is as above. The conditions noted are these: MCC and control cell lines, CellTiter-Glo viability, 72 h; series mostly up to 46 µM. Summed up:
as §1

Experiment [8] deals with NIH3T3. The description is as above. To be noted: MCC and control cell lines, CellTiter-Glo viability, 72 h; at 44.8 µM (top of the series) unless noted. Summed up:
as §1

In experiment [9] the test system is CAOV3. Put plainly: Primary qHTS to identify gynecologic anti-cancer compounds using libraries of approved drugs and bioactive compounds (AID 1345084). Also: nearly all actives have a fitted effect of over 55% in size. To be noted: Gynecologic cancer cell panel viability, ATPlite luminescence, 48 h; series mostly up to 57.5 µM. Summed up: (§2)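 Cells, 1,000 per well, plated 16 h, then exposed 48 h at 37 C to compounds. Viability by ATPlite luminescence after 15 min at room temperature.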

In experiment [10] the test system is CASKI. Described as above. The conditions noted are these: Gynecologic cancer cell panel viability, ATPlite luminescence, 48 h; series mostly up to 57.5 µM. Summed up: as §2
For experiment [11], the system named is HeLa. Described as above. To be noted: Gynecologic cancer cell panel viability, ATPlite luminescence, 48 h; series mostly up to 57.5 µM. Summed up:
as §2

Experiment [12] deals with JEG-3. The experiment is described as above. To be noted: Gynecologic cancer cell panel viability, ATPlite luminescence, 48 h; series mostly up to 57.5 µM. Summed up: as §2
Experiment [13] concerns OV90. The experiment is described as above. To be noted: Gynecologic cancer cell panel viability, ATPlite luminescence, 48 h; series mostly up to 57.5 µM. In a few lines:
as §2

Experiment [14] deals with PA-1. Described as above. To be noted: Gynecologic cancer cell panel viability, ATPlite luminescence, 48 h; series mostly up to 57.5 µM. Summed up:
as §2

The subject of experiment [15] is SKOV3. The description is as above. The conditions noted are these: Gynecologic cancer cell panel viability, ATPlite luminescence, 48 h; series mostly up to 57.5 µM. In a few lines: as §2
Experiment [16] has as its system C33A. Described as above. To be noted: Gynecologic cancer cell panel viability, ATPlite luminescence, 48 h; series mostly up to 57.5 µM. Summed up:
as §2

In experiment [17] the test system is Es-2. Described as above. The conditions noted are these: Gynecologic cancer cell panel viability, ATPlite luminescence, 48 h; series mostly up to 57.5 µM. Summed up:
as §2

For experiment [18], the system named is Hek293T. Described as above. The conditions noted are these: Gynecologic cancer cell panel viability, ATPlite luminescence, 48 h, control line for the selectivity index; series mostly up to 57.5 µM. Summed up: as §2
Experiment [19] concerns HACAT. Put plainly: qHTS assay to identify novel small-molecules to repurpose for Merkel cell carcinoma treatment (AID 1296009). Also: nearly all actives have a fitted effect of over 60% in size. To be noted: MCC and control cell lines, CellTiter-Glo viability, 72 h; at 44.8 µM (top of the series) unless noted. In a few lines:
as §1

Where “and” joins values, the source holds several entries; their conditions need not be identical. Equal entries are not always repeated. Records with an inconclusive call do not appear. A number with no mark means an inactive call. Calls of active or inactive are those of the source. Calls follow the shape of the dose curve; as a rule, active = well fitted curve in the direction sought with a large enough effect; inconclusive = small, poorly fitted or top-dose-only effect, or another doubt; inactive = no such curve, though single readings can be large; an effect the other way counts as inactive or inconclusive.
% is scaled to controls: 0 for no effect and ±100 for the full control effect; potency is read from the fitted curve at half-maximal effect.

For `Nc1nc2[nH]cc(CCc3ccc(C(=O)N[C@@H](CCC(=O)O)C(=O)O)cc3)c2c(=O)[nH]1`, the Potency is 1.18 µM (active) in experiment [1] and 2.35 µM (active) in [5]. Besides, the Potency result in [2], in [3] and in experiment [4] was “inactive” each time.

On to `O=C(O)[C@@H](c1ccc(OCc2ccc3ccccc3n2)cc1)C1CCCC1`, for which the max response in [1] is -0.267%. Moreover, the Potency entry in experiment [2], in experiment [3], in [4], in experiment [6] and in experiment [5] was “inactive” in each case.

As to `Cc1cc([C@@H](C)Nc2ccccc2C(=O)O)c2nc(N3CCOCC3)cc(=O)n2c1`, the results for the Potency in experiment [1] and in experiment [6] were 12.1 µM (active) and 34 µM (active), respectively. For the same compound, the Potency entry in experiment [2] and in experiment [3] was “inactive” in each case.

Consider `Cc1cnc(Nc2ccc(OCCN3CCCC3)cc2)nc1Nc1cccc(S(=O)(=O)NC(C)(C)C)c1`, for which the outcome in experiment [1] and in experiment [8] was inactive. The Potency entry in experiment [2], in [7], in experiment [3], in experiment [6] and in experiment [5] was “inactive” in each case. Further, the Potency in experiment [9] is 10 µM (active); in experiment [10], 14.1 µM (active); in experiment [11] it was 7.08 µM (active); in experiment [12], 12.6 µM (active); in [13] it was 17.8 µM (active); in experiment [14] it was 8.91 µM (active). Besides, in experiment [15], the Potency is 7.94 µM (active).

As for `NC(=O)c1ccc(-c2nc(-c3ccc4c(c3)OCCO4)c(-c3ccccn3)[nH]2)cc1`, the max response in [1] is -6.71%. For the same compound, the Potency entry in experiment [2], in experiment [7], in experiment [3], in experiment [6] and in experiment [5] was “inactive” throughout.

On to `COCC(=O)NCC=Cc1ccc2ncnc(Nc3ccc(Oc4ccc(C)nc4)c(C)c3)c2c1`, for which the max response in experiment [1] was -10.3%. Besides, the Potency entry in experiment [7] and in experiment [3] was “inactive” throughout.

Regarding `CCOC(=O)C1=C[C@]2(CC)CCCN3CCc4c(n1c1ccccc41)[C@@H]32`, the max response in experiment [1] was -12.6%. For the same compound, the Potency result in experiment [2], in experiment [7], in experiment [3], in experiment [6], in [5] and in [16] was “inactive” throughout. In addition, the Potency entry in [10], in experiment [17], in [11], in experiment [18], in experiment [12] and in experiment [13] was “inactive” in each case. Further, the Potency entry in [14] was “inactive”.

As to `COc1cc(F)c(F)c(Nc2ccc(I)cc2F)c1NS(=O)(=O)C1(C[C@H](O)CO)CC1`, the max response in experiment [1] was -9.12%. In addition, the Potency entry in experiment [2], in experiment [7], in experiment [3], in experiment [4], in experiment [6] and in [5] was “inactive” each time. In addition, the Potency entry in experiment [16], in [10], in [11], in [18], in [12] and in [14] was “inactive” in each case. In addition, in experiment [15], the Potency entry is “inactive”. Further, the Potency in [13] was 2.51 µM (active).

As for `COc1ccc(C2=N[C@H](c3ccc(Cl)cc3)[C@H](c3ccc(Cl)cc3)N2C(=O)N2CCNC(=O)C2)c(OC(C)C)c1`, the Potency result in [2] was “inactive”. Moreover, the Potency is 9.35 µM (active) in experiment [3] and 2.96 µM (active) in experiment [5].

Regarding `Cc1cccc(-c2nn(C(=S)Nc3ccccc3)cc2-c2ccnc3ccccc23)n1`, the Potency result in experiment [2], in [7], in experiment [3], in [4] and in experiment [6] was “inactive” each time.

For `N[C@@H]1CONC1=O`, the Potency result in [16], in [10], in experiment [17], in [11], in experiment [18] and in experiment [12] was “inactive” in each case. Further, the Potency entry in experiment [13], in experiment [14] and in [15] was “inactive” throughout.

In the case of `O=C1[C@H](Cc2ccc(O)cc2)N2C(=O)CCN(C(=O)NCc3ccccc3)[C@H]2CN1Cc1cccc2ccccc12`, the Potency in experiment [3] was 14.8 µM (active); in experiment [6], 4.69 µM (active); in [5], 13.2 µM (active).

With `Cc1oncc1C(=O)Nc1ccc(C(F)(F)F)cc1`, the Potency was 31.6 µM (active) in [10]; 28.2 µM (active) in experiment [17]; 25.1 µM (active) in experiment [11]; 14.1 µM (active) in experiment [18]; 25.1 µM (active) in [12]; 17.8 µM (active) in experiment [13]. The Potency in experiment [14] was 11.2 µM (active); in experiment [15], 25.1 µM (active).

In the case of `CNC(=O)c1ccccc1Sc1ccc2c(/C=C/c3ccccn3)n[nH]c2c1`, the Potency in [1] is 8.41 µM (active) and 7.31 µM (active); in experiment [9], 10 µM (active) and 8.91 µM (active); in experiment [10], 11.2 µM (active); in [17] it was 15.8 µM (active) and 17.8 µM (active); in experiment [11], 3.98 µM (active) and 3.55 µM (active); in experiment [18], 10 µM (active) and 12.6 µM (active). For the same compound, in [13], the Potency is 11.2 µM (active). Also, the Potency result in [7] is “inactive”.

For `Cc1cccc(-c2[nH]c(C(C)(C)C)nc2-c2ccc3nccnc3c2)n1`, the call in [19] was inactive. In addition, the Potency result in experiment [2] is “inactive”. Besides, the Potency in experiment [3] was 2.64 µM (active); in experiment [6] it was 2.96 µM (active); in experiment [5], 2.64 µM (active).

These data come from PubChem BioAssay (NCATS).
